Among all 5,500 compounds or so, about 2,000 (36%) were called active. Roughly 18% stayed inconclusive and do not appear here. Rule as the data show it: active = normalized growth mostly below about 0.91 (no sharp cut-off); inconclusive = no clear call, values can overlap the other calls; inactive = mostly above about 0.92. The list shows a part of the results.
Assay: chemical genetic growth profiling, strain panel (AID 1159580);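 also: tested at 20 µM; growth read once vehicle control cultures reached saturation at 30 °C; 1 = growth at the plate median or of vehicle wells; lower values mean less growth of the strain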
Conditions: growth OD

Measured: normalized growth

O=C(O)CCC(=O)OC[C@@H](NC(=O)C(Cl)Cl)[C@H](O)c1ccc([N+](=O)[O-])cc1
inactive: S. cerevisiae deletion strains, locus YJR043C, strain POL32, stronger effect = lower value 0.977 | S. cerevisiae deletion strains, locus YJR066W, strain TOR1, stronger effect = lower value 0.981 | S. cerevisiae deletion strains, locus YKL009W, strain mrt4, stronger effect = lower value 1 | S. cerevisiae deletion strains, locus YKL068W, stronger effect = lower value 0.962 | S. cerevisiae deletion strains, locus YKL085W, strain MDH1 (second series), stronger effect = lower value 0.99 | S. cerevisiae deletion strains, locus YKL085W, strain MDH1, stronger effect = lower value 0.99 | S. cerevisiae deletion strains, locus YKL160W, strain elf1, stronger effect = lower value 0.98 | S. cerevisiae deletion strains, locus YKL190W, strain CNB1, stronger effect = lower value 0.993 | S. cerevisiae deletion strains, locus YKR001C, strain vps1, stronger effect = lower value 0.967 | S. cerevisiae deletion strains, locus YKR026C, strain gcn3, stronger effect = lower value 0.984 | S. cerevisiae deletion strains, locus YKR091W, strain srl3, stronger effect = lower value 0.971 | S. cerevisiae deletion strains, locus YLL001W, strain dnm1, stronger effect = lower value 0.937 | S. cerevisiae deletion strains, locus YLL026W, stronger effect = lower value 0.974 | S. cerevisiae deletion strains, locus YLL041C, strain sdh2, stronger effect = lower value 0.993 | S. cerevisiae deletion strains, locus YLR027C, strain aat2, stronger effect = lower value 0.99 | S. cerevisiae deletion strains, locus YLR039C, strain RIC1, stronger effect = lower value 0.964 | S. cerevisiae deletion strains, locus YLR058C, strain SHM2, stronger effect = lower value 0.976 | S. cerevisiae deletion strains, locus YLR102C, strain apc9, stronger effect = lower value 0.977 | S. cerevisiae deletion strains, locus YLR113W, strain HOG1, stronger effect = lower value 0.973 | S. cerevisiae deletion strains, locus YLR221C, strain rsa3, stronger effect = lower value 0.918 | S. cerevisiae deletion strains, locus YLR258W, strain gsy2, stronger effect = lower value 0.984 | S. cerevisiae deletion strains, locus YLR262C, strain YPT6 (second series), stronger effect = lower value 0.966 | S. cerevisiae deletion strains, locus YLR262C, strain YPT6, stronger effect = lower value 0.866 | S. cerevisiae deletion strains, locus YLR268W, strain sec22, stronger effect = lower value 0.974 | S. cerevisiae deletion strains, locus YLR320W, strain mms22, stronger effect = lower value 0.944 | S. cerevisiae deletion strains, locus YLR330W, strain CHS5, stronger effect = lower value 0.985 | S. cerevisiae deletion strains, locus YLR342W, strain FKS1 (second series), stronger effect = lower value 1.01 | S. cerevisiae deletion strains, locus YLR342W, strain FKS1, stronger effect = lower value 0.986 | S. cerevisiae deletion strains, locus YLR357W, strain rsc2, stronger effect = lower value 1 | S. cerevisiae deletion strains, locus YLR370C, strain arc18, stronger effect = lower value 0.944 | S. cerevisiae deletion strains, locus YLR371W, strain rom2, stronger effect = lower value 0.979 | S. cerevisiae deletion strains, locus YLR384C, strain iki3, stronger effect = lower value 0.987 | S. cerevisiae deletion strains, locus YLR418C, strain cdc73, stronger effect = lower value 0.974 | S. cerevisiae deletion strains, locus YML016C, strain PPZ1, stronger effect = lower value 0.979 | S. cerevisiae deletion strains, locus YML032C, strain rad52, stronger effect = lower value 0.968 | S. cerevisiae deletion strains, locus YML120C, strain ndi1, stronger effect = lower value 0.936 | S. cerevisiae deletion strains, locus YML124C, strain tub3, stronger effect = lower value 0.994 | S. cerevisiae deletion strains, locus YMR058W, strain fet3, stronger effect = lower value 0.983 | S. cerevisiae deletion strains, locus YMR078C, strain ctf18, stronger effect = lower value 0.978 | S. cerevisiae deletion strains, locus YMR125W, strain sto1, stronger effect = lower value 0.962 | S. cerevisiae deletion strains, locus YMR129W, stronger effect = lower value 0.988 | S. cerevisiae deletion strains, locus YMR205C, strain PFK2, stronger effect = lower value 1.01 | S. cerevisiae deletion strains, locus YMR223W, strain ubp8, stronger effect = lower value 0.997 | S. cerevisiae deletion strains, locus YMR231W, strain pep5, stronger effect = lower value 0.996 | S. cerevisiae deletion strains, locus YMR263W, strain SAP30, stronger effect = lower value 1.01 | S. cerevisiae deletion strains, locus YMR307W, strain GAS1, stronger effect = lower value 1.05 | S. cerevisiae deletion strains, locus YNL067W, strain RPL9B, stronger effect = lower value 1.03 | S. cerevisiae deletion strains, locus YNL071W, strain lat1, stronger effect = lower value 0.989 | S. cerevisiae deletion strains, locus YNL153C, strain GIM3, stronger effect = lower value 1.02 | S. cerevisiae deletion strains, locus YNL183C, strain NPR1, stronger effect = lower value 0.93 | S. cerevisiae deletion strains, locus YNL209W, strain ssb2, stronger effect = lower value 0.971 | S. cerevisiae deletion strains, locus YNL233W, strain BNI4, stronger effect = lower value 1.02 | S. cerevisiae deletion strains, locus YNL248C, strain rpa49, stronger effect = lower value 1.02 | S. cerevisiae deletion strains, locus YNL271C, strain bni1, stronger effect = lower value 0.97 | S. cerevisiae deletion strains, locus YNL298W, strain CLA4, stronger effect = lower value 0.983 | S. cerevisiae deletion strains, locus YNL307C, strain MCK1, stronger effect = lower value 0.99 | S. cerevisiae deletion strains, locus YNL322C, strain KRE1 (second series), stronger effect = lower value 0.962 | S. cerevisiae deletion strains, locus YNR049C, strain mso1, stronger effect = lower value 0.972 | S. cerevisiae deletion strains, locus YNR052C, strain pop2, stronger effect = lower value 0.989 | S. cerevisiae deletion strains, locus YOL006C, strain TOP1, stronger effect = lower value 1.15 | S. cerevisiae deletion strains, locus YOL012C, strain htz1 0.661 | S. cerevisiae deletion strains, locus YOL147C, strain pex11, stronger effect = lower value 0.988 | S. cerevisiae deletion strains, locus YOR001W, strain rrp6, stronger effect = lower value 1.04 | S. cerevisiae deletion strains, locus YOR061W, strain CKA2, stronger effect = lower value 0.967 | S. cerevisiae deletion strains, locus YOR069W, strain VPS5, stronger effect = lower value 0.967 | S. cerevisiae deletion strains, locus YOR070C, strain gyp1, stronger effect = lower value 0.999 | S. cerevisiae deletion strains, locus YOR080W, strain dia2, stronger effect = lower value 0.98 | S. cerevisiae deletion strains, locus YOR083W, strain WHI5, stronger effect = lower value 0.978 | S. cerevisiae deletion strains, locus YOR106W, strain vam3, stronger effect = lower value 0.998 | S. cerevisiae deletion strains, locus YOR136W, strain idh2, stronger effect = lower value 0.984 | S. cerevisiae deletion strains, locus YOR144C, strain elg1, stronger effect = lower value 0.988 | S. cerevisiae deletion strains, locus YOR184W, strain ser1, stronger effect = lower value 0.987 | S. cerevisiae deletion strains, locus YOR231W, strain MKK1, stronger effect = lower value 0.971 | S. cerevisiae deletion strains, locus YOR265W, strain rbl2, stronger effect = lower value 0.976 | S. cerevisiae deletion strains, locus YOR270C, strain vph1, stronger effect = lower value 0.987 | S. cerevisiae deletion strains, locus YOR290C, strain snf2, stronger effect = lower value 0.928 | S. cerevisiae deletion strains, locus YOR316C, strain cot1, stronger effect = lower value 0.97 | S. cerevisiae deletion strains, locus YPL051W, strain arl3, stronger effect = lower value 0.998 | S. cerevisiae deletion strains, locus YPL078C, strain atp4, stronger effect = lower value 0.988 | S. cerevisiae deletion strains, locus YPL106C, strain sse1, stronger effect = lower value 0.944 | S. cerevisiae deletion strains, locus YPL240C, strain hsp82, stronger effect = lower value 0.995 | S. cerevisiae deletion strains, locus YPL256C, strain CLN2, stronger effect = lower value 0.981 | S. cerevisiae deletion strains, locus YPR119W, strain clb2, stronger effect = lower value 0.982 | S. cerevisiae deletion strains, locus YPR141C, strain kar3, stronger effect = lower value 0.975 | S. cerevisiae deletion strains, locus YPR163C, strain tif3, stronger effect = lower value 0.983 | S. cerevisiae deletion strains, locus YPR167C, strain met16, stronger effect = lower value 0.991 | S. cerevisiae deletion strains, strain wtn01, stronger effect = lower value 1 | S. cerevisiae strains, strain wild type, stronger effect = lower value 0.984
